Our source for the Potency and viability (% of control) values is PubChem BioAssay (NCATS).

A short description of assay [1]: qHTS assay for measurement of the activity of small molecule inhibitors on Zika virus induced Caspase-3 activity in human iPSC derived neural progenitor cells (hNPCs) (AID 1224857). Further: % of control where 0% means no effect; nearly all actives have a fitted effect of over 65% in size. An outline of the steps:
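Percent inhibition of virus-induced caspase-3/7 luminescence (Caspase-Glo), scaled between uninfected cells and Zika-infected cells. hNPCs received compound 1 hr before ZIKV at 2 FFU/cell, with 6 hours infection at 37 C.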

Assay [2] is described as follows: qHTS assay for measurement of the activity of small molecule inhibitors on Zika virus induced Caspase-3 activity in human astrocytoma cells (AID 1224859).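 Further: plate controls were ZIKV-infected untreated cells for no effect and uninfected cells for full effect.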 The method in brief: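 Luminescent caspase-3/7 read-out (30 min reagent, room temperature) in human SNB-19 cells infected 6 h with ZIKV (2 FFU/cell) after 1 h compound pre-incubation; Data were normalised to uninfected and infected wells.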

Assay [3] in a line: qHTS Screen of the MIPE 4.0 Collection Against Ewings Sarcoma (RDES) (AID 1259252). Further: nearly all actives have a fitted effect of over 35% in size. Further: potency means the concentration at half of the fitted maximal effect. An outline of the steps: (§1)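 Here, cells in 5% FBS RPMI were exposed for two days (48 h) to compound dilutions added four hours after plating. ATP-based CellTiter-Glo luminescence measured viability, normalized to vehicle and no-cell blanks.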
Assay [4] can be described thus: qHTS Screen of the MIPE 4.0 Collection Against Ewings Sarcoma (TC71) (AID 1259253). Further: nearly all actives have a fitted effect of over 40% in size. Further: potency means the concentration at half of the fitted maximal effect. The method in brief:
as §1

Assay [5] can be described thus: qHTS Screen of the MIPE 4.0 Collection Against Ewings Sarcoma (EW8) (AID 1259255). Further: nearly all actives have a fitted effect of over 35% in size. Further: potency means the concentration at half of the fitted maximal effect.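 On viability: 100% = DMSO-treated cells and 0% = medium-only wells without cells.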 An outline of the steps: as §1
A short description of assay [6]: qHTS Screen of the MIPE 4.0 Collection Against Ewings Sarcoma (TC32) (AID 1259256). Further: nearly all actives have a fitted effect of over 45% in size. Further: potency means the concentration at half of the fitted maximal effect. An outline of the steps:
as §1

A short description of assay [7]: P-glycoprotein substrates identified in KB-8-5-11 adenocarcinoma cell line, qHTS therapeutic library screen (AID 1346987). Further: nearly all actives have a fitted effect of over 65% in size. Further: potency means the concentration at half of the fitted maximal effect. The method in brief: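 Luminescence from CellTiter-Glo, read 5 min after addition, quantified survival of KB-8-5-11 (P-gp-overexpressing) cells exposed to compounds for 72 h. AC50 was derived from concentration-response curves.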
Assay [8] in a line: High-throughput drug toxicity screening in the BPDCN cell line Cal-1 (AID 1224825; call rule not given here). Conditions: Cal-1 BPDCN cell viability, qHTS; at 45.8 µM (top of the series) unless noted. The method in brief:
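Viability of the BPDCN line Cal-1 is measured as ATP-based luminescence (CellTiter-Glo) following 48 h incubation with compounds. Percent activity uses DMSO-treated wells as 100% and 9.2 uM bortezomib as 0%.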

Assay [9] in a line: P-glycoprotein substrates identified in KB-3-1 adenocarcinoma cell line, qHTS therapeutic library screen (AID 1346986). Further: nearly all actives have a fitted effect of over 60% in size.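 Further: potency means the concentration at half of the fitted maximal effect; potency is for cytotoxicity meaning loss of cell viability.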 An outline of the steps: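 72 h cell-killing screen, 500 cells/well, CellTiter-Glo luminescence. Paired lines KB-3-1/KB-8-5-11; P-gp dependence checked by tariquidar co-treatment and HEK-293 MDR-19 versus empty-vector cells.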

Where “and” joins values, the source holds several entries; their conditions need not be identical. Identical values can stand only once. Results filed as inconclusive are left out. Calls of active or inactive are those of the source. Unless noted, the call rests on the fitted dose curve; in most records, active means well fitted curve in the direction sought with a large enough effect; inconclusive means small, poorly fitted or top-dose-only effect, or another doubt; inactive means no such curve, though single readings can be large; an effect the other way counts as inactive or inconclusive. Non-standard residues stand in square brackets, D forms with d. Residues, ends and D or L forms follow the SMILES beside them. *: point of attachment. Nva = CCC[C@H](N)C(=O)O; Cbz = O=C(OCc1ccccc1)*

On to `Oc1ccc([C@@H]2Oc3ccc(O)cc3[C@@H]3CCC[C@@H]32)cc1`, for which the Potency entry in [1] and in assay [2] was “inactive” throughout. The Potency in assay [3] was 18.7 µM (active); in assay [4], 26.4 µM (active); in assay [5], 10.5 µM (active); in assay [6], 9.35 µM (active); in assay [7], 5.9 µM (active) and 5.8 µM (active).
For the molecule `N#Cc1ccc(COC[C@H]2O[C@@H](n3c(NCc4ccc(Cl)c(Cl)c4)nc4c(N)ncnc43)[C@@H](O)[C@@H]2O)cc1`, the viability (% of control) in [8] came out at 3.42%. Further, the Potency result in [1], in assay [2] and in [7] was “inactive” each time. Further, the Potency in [3], in [4] and in assay [5] was 9.35 µM (active) each time.
Take `CCc1nc(-c2cccc(C)c2)c(-c2ccnc(NC(=O)c3ccccc3)c2)s1`: in assay [8], the viability (% of control) was 25.7%. For the same molecule, the Potency result in assay [1] and in assay [2] was “inactive” throughout. For the same molecule, the Potency in assay [3] was 14.8 µM (active); in assay [4] it was 18.7 µM (active); in [5], 20.9 µM (active); in assay [6], 20.9 µM (active); in assay [7], 20.9 µM (active).
Take `CCC[C@@H](C=O)NC(=O)[C@H](CC(C)C)NC(=O)[C@H](CC(C)C)NC(=O)OCc1ccccc1` (Cbz-Leu-Leu-[Nva]-aldehyde): the viability (% of control) in assay [8] worked out at 7.12%. Moreover, the Potency result in assay [1] and in [2] was “inactive” each time. Besides, the Potency is 1.18 µM (active) in assay [3]; 1.32 µM (active) in assay [4]; 0.743 µM (active) in [5]; 1.05 µM (active) in [6]; 7.43 µM (active) in assay [7].
As to `COc1cc(C(=O)NC2CCN(C)CC2)ccc1Nc1ncc2c(n1)N(C1CCCC1)CCC(=O)N2C(C)C`, the viability (% of control) in [8] was 2.49%. Moreover, the Potency result in assay [1] was “inactive”. Besides, the Potency is 2.35 µM (active) in [3], 2.09 µM (active) in [5] and 2.35 µM (active) in assay [6].
Regarding `C=CC(=O)Nc1cc(NC(=O)c2ccc(C)c(NC(=O)c3ccno3)c2)cc(C(F)(F)F)c1`, the Potency result in [1], in assay [2] and in assay [7] was “inactive” in each case. Further, the Potency was 23.5 µM (active) in assay [3], 20.9 µM (active) in [4] and 20.9 µM (active) in assay [5].
Consider `NC(=NCCCCCCN=C(N)N=C(N)Nc1ccc(Cl)cc1)N=C(N)Nc1ccc(Cl)cc1`, for which, in assay [8], the viability (% of control) worked out at 2.49%. The Potency entry in assay [1] and in assay [2] was “inactive” in each case. The Potency in assay [3] was 2.96 µM (active); in [4], 4.18 µM (active); in [5], 9.35 µM (active); in assay [6] it was 7.43 µM (active).
Take `O=C(O)c1ccc(Nc2ncc3c(n2)-c2ccc(Cl)cc2C(c2c(F)cccc2F)=NC3)cc1`: in assay [8], the viability (% of control) came to 18.2%. Further, the Potency entry in assay [1] and in assay [2] was “inactive” throughout. The Potency is 1.05 µM (active) in assay [3]; 0.833 µM (active) in [4]; 0.296 µM (active) in assay [5]; 0.59 µM (active) in [6]; 0.82 µM (active) in assay [9].
`COC(=O)C=CC(=O)OC`: the viability (% of control) in [8] was found to be 101%. Moreover, the Potency entry in [1] and in assay [7] was “inactive” in each case. Also, the Potency in assay [3] was 8.33 µM (active); in assay [5], 26.4 µM (active).
On to `COC(=O)[C@@H]1CC2=CC(=O)CC[C@]2(C)[C@@]23O[C@@H]2C[C@@]2(C)[C@H](CC[C@@]24CCC(=O)O4)[C@@H]13`, for which the viability (% of control) in assay [8] is 108%. The Potency entry in [1], in assay [2], in assay [3], in assay [4], in assay [5] and in assay [6] was “inactive” throughout. For the same molecule, the Potency entry in assay [9] and in assay [7] was “inactive” in each case.
As to `Cn1cc(-c2ccc3ncc(Cc4ccc5ncccc5c4)n3n2)cn1`, the viability (% of control) in [8] turned out to be 35.3%. Further, the Potency entry in [1], in assay [2], in [3], in [4], in assay [5] and in assay [6] was “inactive” in each case. Also, the Potency entry in assay [7] is “inactive”.
In the case of `COc1cccc2c1C(=O)c1c(O)c3c(c(O)c1C2=O)C[C@@](O)(C(=O)CO)C[C@@H]3O[C@H]1C[C@H](N)[C@@H](O)[C@H](C)O1`, the viability (% of control) in [8] was found to be 4.51%. The Potency entry in assay [1] is “inactive”. In addition, the Potency in assay [3] was 0.264 µM (active); in assay [4], 0.187 µM (active); in [5], 0.0296 µM (active); in assay [6] it was 0.0042 µM (active).
With `C=CCNc1c(O)cc2c(O)c1C[C@@H](C)C[C@H](OC)[C@@H](O)[C@@H](C)C=C(C)[C@H](OC(N)=O)[C@@H](OC)C=CC=C(C)C(=O)N2`, the viability (% of control) in [8] turned out to be 6.05%. Moreover, the Potency entry in [1] and in [2] was “inactive” throughout. Besides, the Potency is 2.64 µM (active) in assay [3]; 2.35 µM (active) in [4]; 5.9 µM (active) in assay [5]; 0.264 µM (active) in [6]; 6.62 µM (active) in assay [7].
As to `CNC(=O)Nc1ccc(-c2nc(N3CC4CCC(C3)O4)c3cnn(C4CCC5(CC4)OCCO5)c3n2)cc1`, the viability (% of control) in assay [8] was 8.62%. In addition, the Potency result in [1] and in assay [2] was “inactive” in each case. The Potency in assay [3] was 0.0469 µM (active); in assay [4], 0.0132 µM (active); in assay [5], 0.0132 µM (active); in assay [6] it was 0.0074 µM (active); in assay [9], 0.0411 µM (active); in assay [7], 14.8 nM (active) and 184 nM (active).
Take `OC[C@@H](O)[C@@H](O)[C@H](O)[C@@H](O)CO`: the viability (% of control) in assay [8] was 126%. In addition, the Potency result in assay [1], in assay [2], in assay [3], in assay [4], in assay [5] and in [6] was “inactive” each time. The Potency entry in [9] and in assay [7] was “inactive” throughout.
For the molecule `CN1C(C(=O)Nc2ccccn2)=C(O)c2sc(Cl)cc2S1(=O)=O`, in [8], the viability (% of control) turned out to be 71.2%. Also, the Potency result in assay [1], in assay [2] and in assay [7] was “inactive” throughout. Moreover, the Potency in assay [3] was 3.32 µM (active); in [4] it was 3.72 µM (active); in assay [5], 20.9 µM (active); in assay [6], 5.26 µM (active).
For `COc1ccc(S(=O)(=O)Nc2cccnc2Nc2ccc(O)cc2)cc1`, the viability (% of control) in assay [8] stood at 8.72%. In addition, the Potency result in assay [1], in [2] and in assay [6] was “inactive” in each case. Further, the Potency in assay [3] is 0.0833 µM (active); in assay [4], 0.148 µM (active); in assay [5] it was 0.0935 µM (active); in assay [7] it was 418 nM (active) and 920 nM (active).
As to `NC(=O)Nc1sc(-c2ccc(F)cc2)cc1C(N)=O`, the viability (% of control) in assay [8] worked out at 3.13%. The Potency result in [1] and in [2] was “inactive” throughout. Moreover, the Potency is 1.05 µM (active) in assay [3]; 1.66 µM (active) in [4]; 3.72 µM (active) in assay [5]; 1.48 µM (active) in assay [6]; 8.33 µM (active) in [7].
In the case of `Oc1cc(-c2nc(-c3ccccc3)[nH]c2-c2ccncc2)ccc1Cl`, in [8], the viability (% of control) was 5.51%. Besides, the Potency entry in assay [1] and in assay [2] was “inactive” each time. For the same molecule, the Potency in [3] was 18.7 µM (active); in [4], 26.4 µM (active); in assay [5], 23.5 µM (active); in assay [6], 18.7 µM (active).
